Screening results (PubChem BioAssay)
ALR inh: blocks human ALR sulfhydryl oxidase activity. actives 3.8% (n = 290,000). P55789. AID 485317. purified ALR, DTT oxidation, H2O2 HRP-luminol luminescence. inhibition, % (no concentration beside the values);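 active = mean replicate inhibition above about 79%, with every replicate also reaching it, limit read from the data; inconclusive = only one of the two criteria met; inactive = mean below limit and not every replicate reaching it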
IDE cell inh: cellular human IDE inhibition | actives 0.41% (n = 320,000) | HEK cells, FAbetaB cleavage, fluorescence polarization | AID 434962 | P14735 | inhibition, % at 5.59 µM;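 active = percent inhibition above the average of all tested compounds plus 3 SD, set per screening campaign, cut at about 16% in these data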;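 note: IDE supplied by intact live HEK cells; FP after avidin binding of uncleaved biotin substrate so inhibition keeps polarization high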
Target sequence (P14735 whole entry, looked up): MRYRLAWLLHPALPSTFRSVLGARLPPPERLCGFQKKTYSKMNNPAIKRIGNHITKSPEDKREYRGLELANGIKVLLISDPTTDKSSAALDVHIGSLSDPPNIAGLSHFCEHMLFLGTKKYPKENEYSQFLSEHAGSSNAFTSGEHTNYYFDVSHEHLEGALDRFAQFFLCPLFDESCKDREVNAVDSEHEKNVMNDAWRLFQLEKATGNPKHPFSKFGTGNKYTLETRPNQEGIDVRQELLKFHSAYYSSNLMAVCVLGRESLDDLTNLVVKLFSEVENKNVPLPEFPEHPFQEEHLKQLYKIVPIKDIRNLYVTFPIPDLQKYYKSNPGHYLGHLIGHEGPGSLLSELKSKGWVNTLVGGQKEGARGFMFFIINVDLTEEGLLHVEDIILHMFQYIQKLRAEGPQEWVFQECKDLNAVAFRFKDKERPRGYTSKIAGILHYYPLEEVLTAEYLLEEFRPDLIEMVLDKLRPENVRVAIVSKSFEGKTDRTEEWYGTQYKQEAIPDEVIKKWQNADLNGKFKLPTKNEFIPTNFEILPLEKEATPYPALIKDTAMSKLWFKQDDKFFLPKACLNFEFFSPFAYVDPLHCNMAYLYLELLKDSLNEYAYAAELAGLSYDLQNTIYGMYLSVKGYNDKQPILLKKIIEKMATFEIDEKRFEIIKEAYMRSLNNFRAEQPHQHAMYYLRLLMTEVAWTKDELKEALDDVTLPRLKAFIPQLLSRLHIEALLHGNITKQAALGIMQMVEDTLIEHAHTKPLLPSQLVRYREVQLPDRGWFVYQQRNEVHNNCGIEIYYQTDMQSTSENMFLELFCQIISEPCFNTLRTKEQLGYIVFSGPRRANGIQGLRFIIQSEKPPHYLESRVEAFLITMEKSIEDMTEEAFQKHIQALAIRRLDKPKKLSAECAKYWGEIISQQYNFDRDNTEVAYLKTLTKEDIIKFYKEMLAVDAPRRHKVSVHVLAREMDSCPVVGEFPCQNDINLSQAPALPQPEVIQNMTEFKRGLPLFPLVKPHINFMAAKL
IDE cell activ: boosts human insulin-degrading enzyme activity in HEK cells | P14735 | FAbeta-B cleavage, fluorescence polarization; 0% vehicle, 100% cell-free pure enzyme wells | AID 493087 | activation, % at 5.96 µM | actives 0.073% (n = 340,000);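 active = activation above the mean of all tested compounds plus 3 SD, set per screening campaign, cut at about 17% in these data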
PolyA inhibitor: yeast polyadenylation inhibition; S. cerevisiae SKY197-pL101 polyadenylation reporter, beta-gal luminescence; efflux-impaired pdr1/pdr3 knockout yeast; score 100 = 6 SD above DMSO; activity score, % at 12 µM; actives 0.02% (n = 300,000); AID 1875;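 active = lowest replicate activity score at least 50, where 100 means six control SD above control mean; inconclusive = lowest score under 50 but half or more replicates reach 50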;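 note: yeast exposed to compound for 9 h at 30 °C; higher score means more reporter readthrough which indicates perturbed polyadenylation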
PfM18AAP inh: blocks P. falciparum M18 aspartyl aminopeptidase. recombinant PfM18AAP, H-Glu-NHMec fluorogenic cleavage. inhibition, % at 7.35 µM. actives 1.2% (n = 290,000). AID 1822;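 active = inhibition above the campaign mean inhibition over all tested compounds plus 3 SD, cut at about 28% in these data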
CaV13 ICDI inh: Disruptors of the CACNA1D IQ motif to Ca2+-dependent inactivation inhibitor domain association, primary screening, Förster resonance energy transfer in intact living … | HEK cells, CFP/YFP FRET ICDI-IQ, plate reader, 10 min; percent FRET-ratio fall versus neutral wells | inhibition, % at 12.3 µM | actives 0.098% (n = 340,000);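 active = mean replicate inhibition of at least 30% and at least 1% of replicates passing that level; inconclusive = only one of the two criteria is met; inactive = neither criterion is met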
A number is an active result; – = inactive; ? = inconclusive; · = no result given. Shown are actives, neighbours in structure and some others; about 4.1% of the full set was active somewhere.

SMILES | ALR inh | IDE cell inh | IDE cell activ | PolyA inhibitor | PfM18AAP inh | CaV13 ICDI inh
S=C(N=Nc1ccccc1)NNc1ccccc1 | 99.3 | – | – | – | – | –
O=C(Cn1cnnn1)Nc1cccc([N+](=O)[O-])c1 | – | – | – | – | – | –
Cc1nc(SCc2ccc(Cl)c(Cl)c2)ncc1C(=O)O | 97 | – | – | – | – | –
Oc1cc2c(cc1O)C(c1ccccc1)CNCC2 (stereo not drawn) | 98 | – | – | – | · | –
COc1ccc(CCNC(=O)c2ccc(Cl)c(S(=O)(=O)N3CCCCCC3)c2)cc1 | – | – | – | · | · | –
CC(C(=O)NCC1CCCCC1)N(C)CC(=O)Nc1ccc(N2CCOCC2)cc1 (stereo not drawn) | 92 | – | – | – | – | –
Cc1ccc(-n2[nH]c(=O)c(-c3ccccn3)c2C)cc1 | – | – | – | – | – | –
FC(F)C(F)(F)C1=CC(c2ccccc2)=NCCN1 | – | – | – | – | – | ·
COc1cc(C(C2C(=O)CC(C)(C)CC2=O)C2C(=O)CC(C)(C)CC2=O)ccc1O | – | – | – | – | – | –
O=C(NCCC(c1ccccc1)c1ccccc1)c1cnc2sccn2c1=O | – | – | – | – | – | –
Cc1ccc(-n2ccnc(SCC(=O)NC3CCCC3)c2=O)cc1F | 94.4 | – | – | – | · | –
CC1(C)Cc2c(cnn2-c2cccc(F)c2)C(NC(=O)c2ccc(=O)[nH]n2)C1 (stereo not drawn) | 92 | – | – | – | – | –
COc1ccc(S(=O)(=O)n2nc(OC(C)=O)cc2N)cc1 | 97.6 | – | – | – | – | –
COc1c(OC2OC(C(=O)O)C(O)C(O)C2O)cc(O)c2c(=O)cc(-c3ccccc3)oc12 (stereo not drawn) | – | – | – | – | – | –
C=CCNC(=O)c1onc(CSc2ccc(C(C)C)cc2)c1C(=O)O | 97 | – | – | – | – | –
CN(C)S(=O)(=O)N1CCN(c2ccccc2)CC1 | 79 | – | – | – | – | –
COc1cc(C=C2CCCC(=Cc3ccc(OCC4CO4)c(OC)c3)C2=O)ccc1OCC1CO1 (stereo not drawn) | · | · | · | · | · | –
CCN(c1ccc(NC(=O)CSc2nnc3nc(C)cc(C)n23)cc1)C(C)C | 99 | – | – | – | – | –
CC(C)CC1COC(=O)N1 (stereo not drawn) | – | – | – | – | – | –
O=C(c1cc2cccc([N+](=O)[O-])c2oc1=O)N1CCOCC1 | – | – | – | – | – | –
CCCCn1c(N)c(N(CCOC)C(=O)C2CC(=O)N(c3ccc(CC)cc3)C2)c(=O)[nH]c1=O (stereo not drawn) | – | – | – | · | · | –
COC(=O)CC1C(=O)NC2CCCCC2N1C(=O)CCl (stereo not drawn) | – | – | · | – | – | –
O=C(NNC(=O)c1cccc2ccccc12)c1ccccc1O | – | – | – | – | – | ·
CN(C(=O)c1ccccc1C(=O)OCC(=O)c1ccc(F)c(F)c1)C1CCCCC1 | · | · | – | · | · | –
Cc1ccccc1N(CC(=O)NCC1CCCO1)C(=O)C1(C)CC(=O)N=C2C=CC=CN21 (stereo not drawn) | – | – | – | – | – | –
SMILES | ALR inh | IDE cell inh | IDE cell activ | PolyA inhibitor | PfM18AAP inh | CaV13 ICDI inh
Fc1ccc(CSc2ncnc3scc(-c4ccccc4)c23)cc1 | – | – | – | – | – | –
CC(=O)N1CCN=C1SCc1ccc(Br)cc1 | 96 | – | – | – | – | –
CCCCNC(=O)C1Cc2cc(S(=O)(=O)N3CCCC3)ccc2N1C(C)=O (stereo not drawn) | – | – | – | – | – | –
O=C1CCCc2c1oc1c2CCCC1 | · | · | – | · | · | –
Cc1ccnc(Nc2nc(-c3ccc(O)cc3O)cs2)c1 | 99.1 | – | – | – | – | –
CCOCC(=O)N1CCN(c2ccc([N+](=O)[O-])cc2)CC1 | – | – | – | – | – | –
O=c1oc2c(CN3CCCCC3)c(O)ccc2cc1-c1nc2ccccc2[nH]1 | · | · | – | · | · | 35
CCN(CC)c1ccc(/C=N/NC(=O)OC)c(O)c1 | 98 | – | – | – | – | ·
O=C(OCC(=O)N1CCCC1=O)C1CCN(S(=O)(=O)c2ccc(Cl)c(C(F)(F)F)c2)CC1 | – | – | – | · | · | –
N#CC1=C(N)N(c2ccccc2)C(c2ccco2)C1(C#N)C#N (stereo not drawn) | 94 | – | – | – | – | ·
COc1ccccc1-n1cnnc1SC(C)C(=O)Nc1ccc(NC(C)=O)cc1 (stereo not drawn) | – | – | – | – | – | –
O=C(c1cn2ccccc2n1)N1CCCC(Nc2ccc(F)c(F)c2)C1 (stereo not drawn) | – | – | – | – | – | –
Cc1ccc(-n2c(=S)[nH]c3[nH]ncc3c2=O)cc1 | – | – | – | – | – | –
CC(C)(C)NC(=S)Nc1ccc(Nc2ccccc2)cc1 | 99 | – | – | – | – | –
CCCOc1ccc(-c2c(C(=O)N/N=C/c3ccc(OC)cc3)nnn2-c2nonc2N)cc1 | · | – | – | – | – | –
O=C(N/N=C/c1cc(Br)cc(Br)c1O)c1cccc(N2CCCC2=O)c1 | – | – | – | – | – | –
Cc1ccc(NC(=O)COC(=O)CN2CSCC2=O)cc1C | 98.3 | – | – | – | – | –
COc1cccc(CCNC(=O)c2ccc(OC)c(OC3CCN(C(C)C)CC3)c2)c1 | – | – | – | – | – | –
N#Cc1ccccc1NC(=S)NC(=O)c1cccs1 | 98.0 | – | – | – | – | –
O=c1cc(C(F)(F)F)nc(SC/C=C/c2ccccc2)[nH]1 | 78 | – | – | – | – | ·
O=C(NC(=S)Nc1ccccc1N1CCCC1)c1ccccc1[N+](=O)[O-] | 98.0 | – | – | – | – | –
NS(=O)(=O)c1ccc(CCNC(=O)CSCc2ccccc2)cc1 | – | – | – | – | – | –
CCN(CC)C(=O)CSC(Nc1ccc(F)cc1)=C(C#N)C#N | 98.8 | – | – | – | – | –
CCN(CCNC(=O)c1ccc(CSc2nc3ccncc3[nH]2)cc1)c1ccccc1 | 97.8 | – | – | – | – | –
O=C(Cc1cccc2ccccc12)Nc1ccc(Br)cc1C(=O)O | · | – | – | – | – | –
Cc1csc(NC(=O)CSc2nc(C)nc3c2c(=O)n(C)c(=O)n3C)n1 | 98 | – | – | ? | · | –
CCN(CC)CC(O)CN1c2ccccc2Sc2ccccc21 (stereo not drawn) | 98 | – | – | – | – | –
